42 compounds from PubChem BioAssay AID1259417 (TB Discovery Research, Infectious Disease Research Institute, 2018) can be followed below.

Screen size: about 1,100 compounds; about 760 (69%) were called active. How the calls were made is not given here. So high a share suggests a set chosen from earlier hits. This is one part of the list.

A short description of the experiment: M. tuberculosis growth inhibition, HTS (AID 1259417).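 Further: bacteria grown with compound for 5 days at 37 °C.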 The note with it: stronger effect = higher value, concentration not given here.
[1] abbreviates: M. tuberculosis DsRed fluorescence growth inhibition.
Setting [2] is: M. tuberculosis growth inhibition.

As usually defined, the inhibition is the drop in the measured response relative to a control, in per cent. With `Cn1c(NC(=S)Nc2ccccc2)nc2ccccc21`, the inhibition reads like this: under setting [1], 21.4% (active); under setting [2], 48.5%.
The matching figures for `O=C(Nc1ccc(N2CCN(Cc3ccccc3F)CC2)cc1)c1ccc([N+](=O)[O-])o1`: 100% (active) and 99.7%.
Consider `CCN(CC)c1cccc(Oc2nc([N+](=O)[O-])nn2C)c1`, for which the inhibition is, setting by setting: under setting [1], 96.8% (active); under setting [2], 95.7%.
The matching figures for `O=C(c1cccc([N+](=O)[O-])c1)N1N=C(c2ccc(Br)cc2)CC1(O)C(F)(F)F` (centres undefined): 5.59% (inactive) and 21%.
As to `COC(=O)CSc1nnc(NC(=O)c2ccc(C(C)(C)C)cc2)s1`, the inhibition is, setting by setting: under setting [1], 99.1% (active); under setting [2], 98.3%.
The matching figures for `CCc1nnc(NC(=O)c2cc3ccccc3oc2=O)s1`: 1% (active) and 47%.
The matching figures for `Cc1ccccc1C(=O)Nc1nnc(-c2ccco2)o1`: 47.6% (active) and 71.5%.
The matching figures for `Clc1ccc2c(c1)C1=C(C(c3ccncc3)O2)C(c2ccc(Br)cc2)n2ncnc2N1` (centres undefined): 96% (active) and 93.9%.
As to `COc1ccc(OCC(=O)Nc2cccc(Cl)c2)cc1`, the inhibition runs as follows: under setting [1], 6.16% (inactive); under setting [2], -19%.
Taken in the same sequence, the figures for `CN(C)CC1CC(C(C)(C)C)CCC1=O` (centres undefined) were 63.9% (active) and 85.1%.
The matching figures for `COc1ccc(CCNC(=S)N2CCN(CC=Cc3ccccc3)CC2)cc1OC`: 20.3% (inactive) and 12.5%.
The matching figures for `O=C(COc1ccc(C(=O)NCc2ccccc2)cc1)OC1CCCCC1`: 37.7% (active) and 52.9%.
As for `O=C1c2cccc3cccc(c23)C(=O)N1c1ccc2[nH]c(=O)[nH]c2c1`, the inhibition under setting [1] is 36.4% (active) and the inhibition under setting [2] is 63.9%.
Taken in the same sequence, the figures for `COc1ccc(N2CCN(Cc3nc(N)nc(Nc4ccc(C)c(Cl)c4)n3)CC2)cc1` were 27.3% (active) and 55.4%.
As for `O=C1NC(=NN=Cc2ccccc2O)SC1Cc1ccc(F)cc1` (centres undefined), the inhibition under setting [1] was 99.2% (active) and the inhibition under setting [2] came to 98.8%.
On to `CCOC(=O)COc1ccc2cc(-c3ccc(OC)c(OC)c3)c(=O)oc2c1`, for which the inhibition was 43.5% (active) under setting [1] and 53.6% under setting [2].
The matching figures for `CCc1ccc(OCC(=O)Nc2ccc(N3CCN(C(=O)c4cccs4)CC3)c(Cl)c2)cc1`: 0.597% (inactive) and -20.3%.
On to `N#Cc1ccc(C(=O)Nc2nnc(-c3ccc4c(c3)CCCC4)o2)cc1`, for which the inhibition was 83.6% (active) under setting [1] and 91.1% under setting [2].
The matching figures for `CCOC(=O)C(C)Sc1ncnc2c1cnn2-c1ccc(F)cc1` (centres undefined): 26.4% (active) and 87.2%.
Taken in the same sequence, the figures for `Cc1ccc2sc(N(CCCn3ccnc3)C(=O)c3ccco3)nc2c1C` were 98.6% (active) and 98.1%.
The matching figures for `O=C(Nc1ncnc2sc3c(c12)CCCC3)c1ccc(F)cc1`: 26.6% (active) and 61.8%.
Regarding `O=C(COc1ccc(Cl)cc1)Nc1ccc(Cc2ccncc2)cc1`, the inhibition was -0.257% (inactive) under setting [1] and -2.75% under setting [2].
With `Cc1ccc([N+](=O)[O-])cc1NC(=O)CN(C(=O)c1ccccc1Cl)C1CCCCC1`, the inhibition by setting is: under setting [1], 75.1% (active); under setting [2], 49.8%.
On to `O=C1C(Cl)=C(Nc2ccccc2O)C(=O)N1c1ccc(Cl)c(Cl)c1`, for which the inhibition by setting is: under setting [1], 95.4% (active); under setting [2], 94.6%.
Taken in the same sequence, the figures for `Nc1c2c(nc3sc4c(c13)CCCC4)CCCC2` were 99.7% (active) and 101%.
As to `Cc1ccc(NC(=O)C23CC4CCC(CC(C4)C2)C3)cc1`, the inhibition under setting [1] was 99.7% (active) and the inhibition under setting [2] stood at 96.9%.
The matching figures for `CC1CCN(C(=S)NC(=O)c2ccc(Cl)cc2)CC1`: 24.6% (active) and 49.7%.
Take `CN(Cc1ccccc1)C(=S)NC(=O)c1cccs1`: the inhibition was 23.4% (active) under setting [1] and 33.4% under setting [2].
In the case of `Brc1ccc2ncnc(Nc3ccc(N4CCCC4)cc3)c2c1`, the inhibition under setting [1] was 100% (active) and the inhibition under setting [2] was determined as 99.7%.
The matching figures for `Cc1ccn2c(-c3csc(Nc4ccccn4)n3)c(C)nc2c1`: 98.9% (active) and 100%.
The matching figures for `C=CCOC(=O)COc1ccc2c(C)c(-c3ccccc3)c(=O)oc2c1`: 71.8% (active) and 92.5%.
On to `Cc1ccc(-c2nnc(NC(=O)C3CC3)o2)c(C)c1`, for which the inhibition is 49.6% (active) under setting [1] and 76.4% under setting [2].
The matching figures for `Cc1ccc(-c2nn(-c3ccccc3)cc2CNCc2ccccc2)cc1`: 33.4% (active) and 66.5%.
The matching figures for `CCn1c(Sc2ncnc3ccccc23)nc2ccccc21`: 33.7% (active) and 57.9%.
The matching figures for `Cc1sc(NC(=O)c2cc3ccccc3oc2=O)c(C(=O)OC(C)C)c1C`: 6.18% (inactive) and 28.3%.
With `Cc1ccc(S(=O)(=O)Nc2ccc(NC(=O)Nc3cccc(C(F)(F)F)c3)cc2)cc1`, the inhibition reads like this: under setting [1], 1.5% (inactive); under setting [2], -12.5%.
Taken in the same sequence, the figures for `O=[n+]1c2ccccc2n([O-])c2ccccc21` were 98.3% (active) and 98.8%.
Taken in the same sequence, the figures for `Cc1ccccc1Nc1nc(NCc2ccco2)c2ccccc2n1` were -6.74% (inactive) and -22.5%.
On to `O=C(Nc1nc2c(Cl)cccc2s1)c1ccc([N+](=O)[O-])o1`, for which the inhibition runs as follows: under setting [1], -3.76% (inactive); under setting [2], 28.2%.
As for `COc1ccccc1OC(=O)c1sc2ccccc2c1Cl`, the inhibition was 17.3% (active) under setting [1] and 53% under setting [2].
Taken in the same sequence, the figures for `Cc1ccc(C)c(N=Nc2nc3ccccc3n2C)c1` were 100% (active) and 99.1%.
Turning to `O=C(Nc1nccs1)c1ccc(CSc2ccccc2)o1`, the inhibition was 28.2% (active) under setting [1] and 69.6% under setting [2].
